Here are results for 62 sequences from the supplement of paper PMC11417369.

± gives the standard deviation of the averaged measurements. In all, about 25,000 sequences were measured (“ln(normalized median fluorescence intensity)”: median about 7.9, highest 2% from about 11 on). This excerpt belongs to a sample that is enriched for the highest values.

The test system of the test is PfAP2-I AP2 domain 3 (GST-tagged). In words: gcPBM binding intensity (ln(normalized median fluorescence intensity)); higher = stronger DNA binding. In short, it runs like this: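 An Agilent 4 × 180k array carrying primer-extended double-stranded 36-bp intergenic genomic probes and negative controls received GST-tagged P. falciparum DNA-binding domains expressed in E. coli, about 25 μg on average, for 1 h. The binding buffer contained 1× PBS, 1% milk, 0.2 mg/ml BSA, 0.5% salmon testes DNA and 0.03% Triton X-100. Binding intensity is the top Masliner-normalised natural-log median intensity across replicate spots of either probe orientation, read after Alexa488 anti-GST antibody staining and a 488 nm scan.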
On to “ATTTAATGTATTTTGCGTACGAATTATTTTATTTCA [XGTACX_site7331]”, for which the “gcPBM binding intensity (ln)” value came out at 7.93 ± 0.49.

With “AAAATTAGATTATGCACACACACTTAAAAATAATAA [CACACA_site1975]”, the “gcPBM binding intensity (ln)” value turned out to be 9.97 ± 0.46.

Turning to “TAAATTTATGGACACACACACATATATATATATATA [CACACA_site4620]”, the “gcPBM binding intensity (ln)” value came to 9.45 ± 0.35.

In the case of “ACATATATTTTTTTTTGTACATATAAATATATATAT [XGTACX_site6491]”, the “gcPBM binding intensity (ln)” value was 8.7 ± 0.39.

Regarding “GATTAATACACATTCTTCCGACATAATAAGAAAAAG [GTGCAC_negctrl_site7]”, the “gcPBM binding intensity (ln)” value was 8.04 ± 0.38.

For “TCTAATAAAATAAATACATGCATACATACATACATA [TGCATGCA_site895]”, the “gcPBM binding intensity (ln)” value is 7.76 ± 0.63.

For “TTGTTTTTGTTCTTGGGTACTTAAATTATAAATGAT [XGTACX_site113]”, the “gcPBM binding intensity (ln)” value worked out at 8.07 ± 0.45.

In the case of “ACATATACAAGACACACACACAACGTTTTAATAAAT [CACACA_site7017]”, the “gcPBM binding intensity (ln)” value came to 8.12 ± 0.46.

“ATTATTATTATATTTTGTACATATGTAACAATATAT [XGTACX_site5780]”: the “gcPBM binding intensity (ln)” value came out at 7.83 ± 0.47.

On to “TGTGTATATCGATAAAGTACATTTGAAAAGTGACTT [XGTACX_site6957]”, for which the “gcPBM binding intensity (ln)” value is 7.62 ± 0.51.

As to “TTTTTTTTTTTAAATACATGCATGTCCTATTTAAAT [TGCATGCA_site494]”, the “gcPBM binding intensity (ln)” value worked out at 7.92 ± 0.89.

On to TAATAATTTATAATAGTGCATTTGATTTTAAAAATA, for which the “gcPBM binding intensity (ln)” value is 9.81 ± 0.51.

Take “GTATTCATGCTAAAGGTGCAATAATTTTTATAATAA [GTGCAC_site9603]”: the “gcPBM binding intensity (ln)” value was 11.5 ± 0.61.

“AGAGATACATAAAAAAGTACATATAAAATTTAGGAA [XGTACX_site7201]”: the “gcPBM binding intensity (ln)” value is 7.96 ± 0.19.

For the sequence “GGAAGCTAATTACACACATGCATATTTTTTTTTCAA [TGCATGCA_site548]”, the “gcPBM binding intensity (ln)” value came out at 8.16 ± 0.83.

Take “TATTTCAAACTGTTCTCACACACGAAATTAGAAATG [CACACA_site611]”: the “gcPBM binding intensity (ln)” value was found to be 7.57 ± 0.66.

Take “ATGATGTCTTTATATTGTACATATATGAAGACGTTA [XGTACX_site7751]”: the “gcPBM binding intensity (ln)” value amounted to 7.79 ± 0.29.

TTATAAATAAAAAGAGTGCAATTATAAATATATATA: the “gcPBM binding intensity (ln)” value stood at 10.1 ± 0.23.

In the case of CATGAGGTATAAAAGGTGCAAATTAATGAGAACATT, the “gcPBM binding intensity (ln)” value amounted to 11.1 ± 0.36.

Regarding “GGTATATTAAAATAGGTGCATAAAACTAAGAGAAAA [GTGCAC_site9781]”, the “gcPBM binding intensity (ln)” value came to 11.3 ± 0.54.

Turning to “GTAATTAAAATATATACACACAAAGGCTATTAAATA [CACACA_site1011]”, the “gcPBM binding intensity (ln)” value was 7.68 ± 0.52.

In the case of “AATAAATAAATAAGTACACACATATAAATATAAATA [CACACA_site6271]”, the “gcPBM binding intensity (ln)” value is 7.91 ± 0.25.

Turning to “TTTGCGTAGAAATGTGTGCACTGATATTTATAATAA [GTGCAC_site9526]”, the “gcPBM binding intensity (ln)” value is 10.6 ± 0.035.

“GATAATGAATGATGCACACTAAAAATATTCTACAAC [CACACA_site3622]”: the “gcPBM binding intensity (ln)” value came out at 8.66 ± 0.16.

As for “TTTTCATTCTTTTCCTTTGATTTACAATAGTATATT [GTGCAC_negctrl_site687]”, the “gcPBM binding intensity (ln)” value came to 7.72 ± 0.79.

“AACTAATAGTATATTACATGCAAAAGTAAAAGTAAA [TGCATGCA_site411]”: the “gcPBM binding intensity (ln)” value was found to be 8.02 ± 0.78.

For the sequence “TCAACACACGTGGAATGTACTTTAGTATAAGAATTC [XGTACX_site7842]”, the “gcPBM binding intensity (ln)” value was determined as 7.74 ± 0.64.

On to TATATATATTTTTGTGTGCACTATAATATGAAAATA, for which the “gcPBM binding intensity (ln)” value stood at 11.4 ± 0.45.

Regarding “TATTTTTCCATAAAAATTTATATAGAAACAAATAAT [GTGCAC_negctrl_site103]”, the “gcPBM binding intensity (ln)” value came to 7.75 ± 0.46.

“ATATGTATTTATATATGTTTGATTTTTTTTTTTTTT [TGCATGCA_negctrl_site506]”: the “gcPBM binding intensity (ln)” value was 7.71 ± 0.26.

Turning to “ATTTACCCTTGCCATGCACACTTTTTTATAGAAAAT [CACACA_site5857]”, the “gcPBM binding intensity (ln)” value stood at 8.95 ± 0.44.

Consider AGTTTGCATATGGAAGTGCATTACCTTGAACATCAT, for which the “gcPBM binding intensity (ln)” value was 11.2 ± 0.38.

For “ACTTATATTATAAATTGTACAAATATTATATTTGGT [XGTACX_site1424]”, the “gcPBM binding intensity (ln)” value is 7.76 ± 0.54.

With “AGAAAAAAAAAAAAAAAAAAAAAATTGAATATATAT [TGCATGCA_negctrl_site55]”, the “gcPBM binding intensity (ln)” value came to 7.67 ± 0.81.

Consider “CATAATTTAAAAAAGGTGCAAAATGGATAATATATA [GTGCAC_site9657]”, for which the “gcPBM binding intensity (ln)” value was 11.1 ± 0.57.

As for “GGTTATAACCCACATGCACACGTAAATAAATATTAT [CACACA_site5992]”, the “gcPBM binding intensity (ln)” value worked out at 8.77 ± 0.3.

With AATATTGTTCACAAGGTGCTTTTTATTCATACTAAT, the “gcPBM binding intensity (ln)” value stood at 8.86 ± 0.18.

In the case of “ACTATAAATATATAAATATATATATATATATATATA [GTGCAC_negctrl_site65]”, the “gcPBM binding intensity (ln)” value was 9.34 ± 0.8.

As for “ATATCGGGTGCATTAACACACATTTATTTGAATAAA [CACACA_site2350]”, the “gcPBM binding intensity (ln)” value was determined as 11.7 ± 0.79.

For ACAATAAATATGTGGTTGCACTTATAATATATTTAT, the “gcPBM binding intensity (ln)” value turned out to be 8.66 ± 0.4.

For the sequence “TGTATATGGTTTGTGCAAAAATTTATTAATGTGTAA [TGCATGCA_negctrl_site374]”, the “gcPBM binding intensity (ln)” value turned out to be 8.8 ± 0.35.

For the sequence “TCCCAATTTCTATCCTGTACAGACATAAATATATAC [XGTACX_site5937]”, the “gcPBM binding intensity (ln)” value is 8.31 ± 0.49.

In the case of “AGTAGGCATATTGGTTGTACAAAAAAATTATGCACC [XGTACX_site8925]”, the “gcPBM binding intensity (ln)” value was determined as 11.2 ± 0.61.

As for “AACTTTTTTATATGCACACATAAACAAGGATATATA [CACACA_site2874]”, the “gcPBM binding intensity (ln)” value stood at 10.1 ± 0.49.

Consider TATACGTATTACAGAGTGCAATAAACAGTATATATT, for which the “gcPBM binding intensity (ln)” value amounted to 10.9 ± 0.66.

On to “TCAACATTTAAAAATAGTACTCATAAACCTTTCGAA [XGTACX_site4111]”, for which the “gcPBM binding intensity (ln)” value was found to be 7.42 ± 0.46.

Take CATTTTATTTTCTTTGTGCACAAAAATATTTTTTCT: the “gcPBM binding intensity (ln)” value is 11.13 ± 0.092.

On to “TATGTTGTTTATTTAGTGCATATTTAAATATTATAA [GTGCAC_site9601]”, for which the “gcPBM binding intensity (ln)” value was found to be 10.16 ± 0.078.

As to “AATATATATATATGTGCACACATATATAATATGTAT [CACACA_site716]”, the “gcPBM binding intensity (ln)” value was found to be 9.2 ± 0.58.

On to “TATATATATATATATGTGCACTGAAAGAATTATACA [GTGCAC_site9586]”, for which the “gcPBM binding intensity (ln)” value worked out at 10.7 ± 0.13.

Take “TCTTTCAATATTAATGCATGTTAATAATAAATTTTA [TGCATGCA_site448]”: the “gcPBM binding intensity (ln)” value came to 7.96 ± 0.57.

“ATGTATATATATATATGTACTAATTAGTAATTTACG [XGTACX_site6276]”: the “gcPBM binding intensity (ln)” value was determined as 7.87 ± 0.32.

In the case of “AATATAATATAATGCACACATAAAAAAAAAAAAAAA [CACACA_site304]”, the “gcPBM binding intensity (ln)” value amounted to 11.1 ± 0.87.

As for “ATATATATATAAAGTTGTACATTTTTTATTTTTTCA [XGTACX_site7847]”, the “gcPBM binding intensity (ln)” value was found to be 9.09 ± 0.16.

With “ATACTAACATTTTTTTGTACATATAACTATAAAATA [XGTACX_site1033]”, the “gcPBM binding intensity (ln)” value came out at 8.09 ± 0.47.

As to AAACAAAGGGAACATGTGCACTTACAAAAAAAAAGA, the “gcPBM binding intensity (ln)” value came out at 9.78 ± 0.28.

Consider “TTTTACAAAATAAAAATATAGAATACGGTAAATTAT [GTGCAC_negctrl_site40]”, for which the “gcPBM binding intensity (ln)” value amounted to 7.87 ± 0.73.

As to “GAATAAAAAAAAAAAAAAATTTATTTTATAATAAAA [CACACA_negctrl_site1514]”, the “gcPBM binding intensity (ln)” value stood at 7.24 ± 0.49.

Take “ATCCTCTTTACAATATGTACATAAATATATATTTAT [XGTACX_site8001]”: the “gcPBM binding intensity (ln)” value came to 8.47 ± 0.43.

As for TGTATTAAAAATTTGGTGCAACTTTTACATAATAAT, the “gcPBM binding intensity (ln)” value worked out at 9.49 ± 0.18.

On to “AGATATTTATTGAGTGCATGTTATAAAGGGAAAAAA [TGCATGCA_site88]”, for which the “gcPBM binding intensity (ln)” value came to 9.04 ± 0.17.

Take TTTATTTTCCAAAGGGTGCACATAGTTGAAACGATA: the “gcPBM binding intensity (ln)” value came out at 11.1 ± 0.44.
